Screening data as filed in PubChem.
Methyltransferases: Primary Screen for Target Class Profiling of Small Molecule Inhibitors of Methyltransferases; actives 3.9% (n = 25,000); calls only at 40 µM; purified enzyme, MTase-Glo SAH luminescence; hits give low values; call rule not given here
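Each enzyme was assayed with SAM and its substrate. SAH formation detected by MTase-Glo luminescence; single-point 40 uM screen[…].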
The depositor's hits bear a star; ! = repeats disagree. Only a selection was taken, and hits are over-represented in it overall. On the % scale 0 is the no-effect control and ±100 the full control effect.

`Cc1cccc(C2c3cccn3-c3sc4c(c3CN2C(=O)NC(C)C)CCCC4)c1` (configuration not stated) gave Methyltransferases inactive.
For C[C@H]1[C@H](C)CC[C@]2(C(=O)O)CC[C@]3(C)C(=CC[C@@H]4[C@@]5(C)C[C@@H](O)[C@H](O)[C@@](C)(CO)[C@@H]5CC[C@]43C)[C@H]12 the results were Methyltransferases inactive.
For CCOc1ccc(-c2cc3n(n2)CC(C)(C(=O)NC2CCCCC2)N(CCC(C)C)C3=O)cc1 (configuration not stated) the results were Methyltransferases inactive.
Screening COc1ccccc1NC(=O)c1sc(=S)n2c1[nH]c(=O)c1ccc(Cl)cc12 returned Methyltransferases inactive.
`CC1CCN(S(=O)(=O)c2ccc3c(ccn3CCC(=O)NCCc3ccccc3Cl)c2)CC1` gave Methyltransferases inactive.
Screening CCCN1C(=O)c2c(C(=O)NCc3cccc(Br)c3)ncn2CC1(C)C(=O)NCCC(C)C (configuration not stated) returned Methyltransferases inactive.
For O=C(CCCc1nnc2n3nc(-c4ccccc4)nc3c3ccccc3n12)N1CCN(Cc2ccccc2)CC1 the results were Methyltransferases inactive.
Screening Cc1ccc(NS(=O)(=O)c2cc3c(cc2C)n(C)c(=O)n3C)c(C)c1 returned Methyltransferases inactive.
CCOC(=O)c1cc2n(n1)CC(C)(C(=O)NCc1ccc(Cl)cc1)N(c1ccc(F)cc1)C2=O (configuration not stated) was read as Methyltransferases inactive.
CCC1c2ccc(C)n2CCN1C(=O)Nc1ccc(Br)cc1F (configuration not stated) was read as Methyltransferases inactive.
`Cc1ccc(NS(=O)(=O)c2cc3c(cc2Cl)n(C)c(=O)n3C)c(C)c1` gave Methyltransferases inactive.
`CC1(C(=O)NC2CCCCC2)Cn2c(cc3ccccc32)C(=O)N1Cc1cccnc1` (configuration not stated) gave Methyltransferases inactive.
CC(=O)Nc1c2n(c3ccccc13)CC(C)(C(=O)NC1CCCC1)N(CCC1=CCCCC1)C2=O (configuration not stated) was read as Methyltransferases inactive.
Screening COc1ccccc1CN1C(=O)c2cc3ccccc3n2CC1(C)C(=O)NCCC(C)C (configuration not stated) returned Methyltransferases inactive.
`O=C1Nc2ccc(Cl)cc2[C@@](C#CC2CC2)(C(F)(F)F)O1` gave Methyltransferases active!.
Cc1ccc(CNC(=O)CCc2nnc3n(Cc4ccccc4Cl)c(=O)c4ccccc4n23)cc1 was read as Methyltransferases inactive.
OCC(O)c1cc2n(n1)CCN(Cc1ccccc1Cn1cccn1)C2 (configuration not stated) was read as Methyltransferases inactive.
Screening COc1ccc2c(c1)c(-n1cccc1)c1n2CC(C)(C(=O)NC2CCCCC2)N(Cc2ccc(Cl)cc2)C1=O (configuration not stated) returned Methyltransferases inactive.
`O=C(NCc1ccccc1Cl)c1ccc2c(=O)nc3c(-c4cccc(F)c4)n[nH]n3c2c1` gave Methyltransferases inactive.
`CC(C)=C1CC2C(CCC2(C)O)C(C)(O)CC1=O` (configuration not stated) gave Methyltransferases active.
Screening Cc1cnc(-c2cccnc2)n1C1CCN(S(=O)(=O)c2ccc3c(c2)OCCO3)CC1 returned Methyltransferases inactive.
CC1(C(=O)NCc2ccc(Cl)cc2)Cn2c(ccc2-c2ccco2)C(=O)N1Cc1ccc2c(c1)OCO2 (configuration not stated) was read as Methyltransferases inactive.
For c1ccc(Cn2c(-c3ccc(OCC(C4CCNCC4)n4c(-c5ccccc5)nc5ccccc54)cc3)nc3ccccc32)cc1 (configuration not stated) the results were Methyltransferases active.
`Cc1ccc(NC(=O)N2CCn3cccc3C2C)cc1` (configuration not stated) gave Methyltransferases inactive.
Screening O=C1N(Cc2ccc(F)c(F)c2)CCCC12CCN(c1nc3ccccc3o1)C2 (configuration not stated) returned Methyltransferases inactive.
CC1=CC(=O)C2C(C)(C)CCCC2(C)C12CCC1(COC(=O)C1)O2 (configuration not stated) was read as Methyltransferases active.
`CSc1ccc(CCN2C(=O)c3cc4ccccc4n3CC2(C)C(=O)NC2CCCC2)cc1` (configuration not stated) gave Methyltransferases inactive.
`Cc1nnc2n(-c3cccc(F)c3)c(=O)c3ccc(C(=O)NCc4ccc5c(c4)OCO5)cc3n12` gave Methyltransferases inactive.
C=C1C(=O)OC2/C=C(\C)CC/C=C(\C)CC(OC(C)=O)C12 (configuration not stated) was read as Methyltransferases inactive.
`COC(=O)Cn1c(=O)oc2cc(S(=O)(=O)NCCN3CCC(C)CC3)ccc21` gave Methyltransferases inactive.
Screening COC(=O)c1ncn2c1C(=O)N(c1cc(C)ccc1C)C(C)(C(=O)NC1CCCC1)C2 (configuration not stated) returned Methyltransferases inactive.
Screening CC1(C(=O)NCc2ccccc2)Cn2nc(-c3ccccc3)cc2C(=O)N1c1ccc(F)cc1 (configuration not stated) returned Methyltransferases inactive.
`CCOC(=O)c1cc2n(n1)CC(C)(C(=O)NCCC(C)C)N(Cc1ccc(CC)cc1)C2=O` (configuration not stated) gave Methyltransferases inactive.
Screening CC1=CC(=O)C2C(C)(C)CCC[C@]2(C)[C@H]1CO (some centres not stated) returned Methyltransferases inactive.
COc1cc(Nc2c(C#N)cnc3cc(OCCCN4CCN(C)CC4)c(OC)cc23)c(Cl)cc1Cl was read as Methyltransferases active.
Screening COc1cccc(CN2CC(=O)N(Cc3ccc(Cl)cc3)c3ccccc3S2(=O)=O)c1 returned Methyltransferases inactive.
Screening CCC1c2ccc(C)n2CCN1C(=O)Nc1ccc(C)cc1 (configuration not stated) returned Methyltransferases inactive.
Screening COc1ccc2cc3n(c2c1)CC(C)(C(=O)NC1CCCC1)N(Cc1ccco1)C3=O (configuration not stated) returned Methyltransferases inactive.
Fc1cccc(Nc2ncc(-c3cncnc3)c3c2OCC3)c1 was read as Methyltransferases inactive.
For CCc1c(Cl)c(O)c(Cl)c(O)c1C(=O)O[C@H]1[C@H](O)[C@H](OC)[C@H](OC/C2=C\C=C\C[C@H](O)/C(C)=C\[C@H](CC)[C@@H](O[C@@H]3OC(C)(C)[C@@H](OC(=O)C(C)C)[C@H](O)[C@@H]3O)/C(C)=C/C(C)=C/C[C@@H]([C@@H](C)O)OC2=O)O[C@@H]1C the results were Methyltransferases active.
`CCc1ccc(-c2cc3n(n2)CC(C)(C(=O)NC2CCCCC2)N(c2ccc(OC)cc2)C3=O)cc1` (configuration not stated) gave Methyltransferases inactive.
Cc1ncc(CCCN(C)C)cc1Nc1ncc2c(n1)-c1ccc(C(F)(F)F)cc1NC(=S)C2 was read as Methyltransferases active.
COCCCN1C(=O)c2cc(-c3ccccc3)nn2CC1(C)C(=O)NCc1ccccc1OC (configuration not stated) was read as Methyltransferases inactive.
CCc1ccc(N2C(=O)c3cc4sc(CC)cc4n3CC2(C)C(=O)NC2CCC(C)CC2)cc1 (configuration not stated) was read as Methyltransferases inactive.
`CC1CCCCC1NC(=O)C1(C)Cn2c(cc3sccc32)C(=O)N1Cc1ccccc1` (configuration not stated) gave Methyltransferases inactive.
For COc1cc(N2CCN(C)CC2)ccc1Nc1nccc(-c2cn(C)c3cnccc23)n1 the results were Methyltransferases inactive.
